Test results published in the supplement of paper PMC9433436.
± gives the standard deviation of the averaged measurements. Whole data set: some 4,100 sequences, median “relative kcat/Km (krel) vs genomic leader AAAGAU” near 1.7, cut for the highest 2% near 6.5. For the sample, the highest values were picked, then their nearest neighbours and some sequences at random.

Molecular target: T1, E. coli RNase P holoenzyme (M1 P RNA + rnpA protein) (UniProt P0A7Y8)
T1 sequence: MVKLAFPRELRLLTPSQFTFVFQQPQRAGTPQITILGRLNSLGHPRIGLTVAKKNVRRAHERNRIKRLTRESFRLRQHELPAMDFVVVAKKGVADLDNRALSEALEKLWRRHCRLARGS
Assay: relative kcat/Km (krel) vs genomic leader AAAGAU (relative (reference leader = 1)); higher = faster RNase P cleavage
How it was run: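 Relative kcat/Km (krel) values came from internal competition kinetics on sequencing read ratios, normalised to the genomic leader and averaged over two technical replicates. A precursor tRNA-Met pool with randomized leader positions −6 to −1 was cleaved by E. coli RNase P holoenzyme (P RNA plus C5 protein) under multiple-turnover conditions at 37 °C. The buffer held 50 mM Tris-HCl pH 8, 100 mM NaCl and 17.5 mM MgCl2, and unreacted precursor was gel-purified at ~5–30% conversion, made into cDNA libraries and Illumina-sequenced.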

[1] = fraction of substrate reacted: ~9-10% (9.79% repeat 1, 9.1% repeat 2)
[2] = fraction of substrate reacted: ~13-16% (15.68% repeat 1, 13.17% repeat 2)
[3] = fraction of substrate reacted: ~26-29% (28.66% repeat 1, 26.4% repeat 2)

| Sequence | relative kcat/Km [1] | relative kcat/Km [2] | relative kcat/Km [3] |
| --- | --- | --- | --- |
| ATCTCT | 3.47 ± 1.2 | 4.36 ± 0.18 | 6.18 ± 2.7 |
| TCCTGC | 4.64 ± 1.6 | 5.78 ± 1.5 | 7.5 ± 3.9 |
| GGCTTT | 2.05 ± 0.44 | 1.76 ± 0.074 | 2.15 ± 0.52 |
| CACCGA | 3.39 ± 1.4 | 3.9 ± 0.93 | 6.22 ± 2.1 |
| GGGATA |  | 0.415 ± 0.34 |  |
| TACTCT | 3.83 ± 0.27 | 4.7 ± 0.86 | 7.13 ± 3.3 |
| GTCTTA | 4.14 ± 1.1 | 5.78 ± 0.74 | 7.65 ± 2.9 |
| CACGGA |  |  | 0.766 ± 0.63 |
| ATATAT | 3 ± 0.9 | 4.49 ± 0.51 | 6.84 ± 3.3 |
| AGACGT |  |  | 1.98 ± 1.9 |
| ACTTTG |  |  | 1.31 ± 0.45 |
| CACAGC | 3.88 ± 1.2 | 4.31 ± 1.1 | 5.98 ± 2.7 |
| ACCATT | 2.5 ± 1.4 | 2.84 ± 0.28 | 4.27 ± 1.3 |
| GTCACA | 3.73 ± 1.8 | 4.78 ± 1.1 | 7.01 ± 2.5 |
| ACCATA | 2.8 ± 1.8 | 2.2 ± 0.51 | 3.64 ± 0.82 |
| CTCTTG | 2.31 ± 1.9 | 1.64 ± 0.35 | 3.11 ± 0.5 |
| GTTCAA | 2.59 ± 1.7 | 3.08 ± 0.83 | 4.21 ± 1.5 |
| CACGAG | 1.8 ± 0.22 | 2.47 ± 1.2 | 3.69 ± 1.2 |
| TCGGTG | 0.643 ± 0.43 |  | 0.367 ± 0.27 |
| CAAGAT | 1.15 ± 0.24 | 0.704 ± 0.019 | 1.49 ± 0.33 |
| ATGTTG |  |  | 0.642 ± 0.16 |
| GGCGCT | 1.32 ± 0.23 | 0.701 ± 0.31 | 1.43 ± 0.38 |

| Sequence | relative kcat/Km [1] | relative kcat/Km [2] | relative kcat/Km [3] |
| --- | --- | --- | --- |
| TCCTCT | 3.55 ± 1.7 | 4.68 ± 1 | 6.72 ± 2.6 |
| GAGTTT | 1.6 ± 0.65 | 1.28 ± 0.17 | 2.05 ± 0.46 |
| TGCTAG | 1.97 ± 1.5 | 1.376 ± 0.0054 | 2.44 ± 0.12 |
| ATTTAG |  | 2.526 ± 0.01 | 3.82 ± 0.68 |
| TACGAT | 2.93 ± 1.5 | 2.79 ± 0.68 | 3.63 ± 1.5 |
| ATCCGC | 3.93 ± 0.99 | 4.36 ± 1.7 | 6.74 ± 2.5 |
| TGGAGG |  |  | 0.887 ± 0.34 |
| CCCTCA | 2.47 ± 1.3 | 3.63 ± 0.37 | 3.95 ± 0.28 |
| CCCTGC | 2.87 ± 1.4 | 3.39 ± 0.2 | 5.06 ± 1.6 |
| CTCGAG | 1.8 ± 0.06 | 1.72 ± 1.4 | 3.97 ± 1.3 |
| ACCCGA | 3.55 ± 0.39 | 4.06 ± 0.66 | 5.44 ± 1.5 |
| CTATCT | 3.05 ± 0.67 | 3.54 ± 0.89 | 4.18 ± 1.4 |
| AACGCG | 1.32 ± 0.5 | 0.857 ± 0.52 | 1.47 ± 0.078 |
| TCTTAT | 4.12 ± 1.9 | 5.44 ± 1.1 | 8.21 ± 3.5 |
| TGCTAA | 2.19 ± 0.95 | 2.88 ± 0.23 | 3.74 ± 1.1 |
| GCTAGG | 1.3 ± 0.58 |  | 0.775 ± 0.23 |
| TTCATA | 4.76 ± 2.5 | 6.15 ± 0.55 | 8.54 ± 3.2 |
| CGCCAT | 3 ± 0.35 | 4.6 ± 1.3 | 6.07 ± 2.5 |
| TAACAG |  | 1.33 ± 0.61 | 2.19 ± 0.52 |
| ACCGAG | 2.58 ± 2.5 | 0.833 ± 0.22 | 2.44 ± 0.21 |
| ACTGGC |  |  | 1.69 ± 1.6 |
| GGTTAA | 0.853 ± 0.094 | 1.16 ± 0.33 | 1.35 ± 0.6 |

| Sequence | relative kcat/Km [1] | relative kcat/Km [2] | relative kcat/Km [3] |
| --- | --- | --- | --- |
| CCCGCC | 2.78 ± 0.39 | 4.24 ± 2 | 4.94 ± 1.9 |
| GTCTGG |  | 0.567 ± 0.54 | 0.916 ± 0.067 |
| CCTGGT |  |  | 2.47 ± 0.83 |
| TACAGG |  |  | 1.7 ± 0.63 |
| ATCTCC | 3.67 ± 0.85 | 4.83 ± 1.4 | 6.39 ± 2.9 |
| GGTCGC | 1.81 ± 0.88 | 2.0828 ± 0.002 | 3.37 ± 1.1 |
| ATATAA | 2.75 ± 1.4 | 3.31 ± 0.47 | 4.9 ± 1.7 |
| AAGATG |  |  | 0.939 ± 0.44 |
| GACTGT | 0.875 ± 0.79 | 1.18 ± 0.32 | 1.09 ± 0.23 |
| TGGACC | 0.825 ± 0.51 | 0.618 ± 0.3 | 0.551 ± 0.0088 |
| ATCTTT | 3.55 ± 1.4 | 4.27 ± 0.42 | 6.67 ± 2.8 |
| TATTCT | 3.27 ± 1.2 | 4.15 ± 0.4 | 5.78 ± 2.3 |
| GGCGCC | 2.72 ± 2.1 | 2.21 ± 0.42 | 3.06 ± 0.78 |
| TTGAGC | 1.16 ± 0.28 | 1.24 ± 0.71 | 1.47 ± 0.22 |
| TCGTAT | 4.13 ± 0.92 | 4.78 ± 0.97 | 7.28 ± 3.4 |
| GATTGA | 2.31 ± 0.22 | 3.98 ± 1.1 | 4.96 ± 2.3 |
| ACGCAA | 1.95 ± 1.4 | 1.95 ± 0.18 | 2.25 ± 0.13 |
| GACGCA | 3.33 ± 1.3 | 3.62 ± 0.97 | 5.24 ± 1.8 |
| ATCCCT | 2.7 ± 0.55 | 3.48 ± 0.4 | 4.42 ± 1.8 |
| CACCAT | 4.34 ± 1.2 | 4.72 ± 0.96 | 7.01 ± 2.9 |
| GTTATG |  | 1.56 ± 0.24 | 3.32 ± 0.7 |
| AAAAGC |  |  | 0.981 ± 0.48 |

| Sequence | relative kcat/Km [1] | relative kcat/Km [2] | relative kcat/Km [3] |
| --- | --- | --- | --- |
| CTCAGC | 4.51 ± 1.9 | 5.37 ± 1.6 | 7.11 ± 2.5 |
| CGTCAC | 4.5 ± 2.1 | 5.37 ± 0.7 | 6.77 ± 2 |
| CACTGC | 3.89 ± 1.6 | 4.53 ± 1.3 | 6.06 ± 1.9 |
| TTTCAC | 3.76 ± 1.6 | 4.95 ± 0.89 | 6.83 ± 2.6 |
| CCCTTG |  |  | 1.42 ± 0.67 |
| GTCAAT | 3.17 ± 0.8 | 4.56 ± 1.9 | 7.14 ± 3.8 |
| CGCAAT | 1.86 ± 0.36 | 2.82 ± 1.1 | 4.14 ± 1.8 |
| GGATCA | 0.973 ± 0.2 | 1.04 ± 0.42 | 1.53 ± 0.71 |
| TGTAGG |  | 0.426 ± 0.27 | 1.61 ± 0.48 |
| AGCTCA | 2.57 ± 1.9 | 2.16 ± 0.53 | 3.13 ± 1.1 |
| CAGCGC | 1.95 ± 0.83 | 1.4 ± 0.14 | 2.09 ± 0.64 |
| CACATT | 3.5 ± 1.3 | 4.74 ± 0.66 | 6.23 ± 2.3 |
| ACGGGT |  |  | 1.35 ± 0.62 |
| TGTTGA | 2.15 ± 0.44 | 3.32 ± 1.3 | 5.59 ± 2.1 |
| TGCTTT | 2.25 ± 0.41 | 2.232 ± 0.0079 | 3.45 ± 1.3 |
| GGCGCG |  | 0.4496 ± 0.0012 | 1.37 ± 0.14 |
| TGGAGT |  |  | 1.17 ± 1.1 |
| AGCCAT | 3.54 ± 1.2 | 3.08 ± 0.86 | 4.77 ± 2 |
| CTGAAG |  |  | 2.05 ± 0.18 |
| ATCTTC | 3.23 ± 1.1 | 4.36 ± 0.71 | 6.11 ± 2.2 |
| GACTGC | 3.44 ± 0.14 | 3.38 ± 0.99 | 4.88 ± 1.6 |
| GACGCC | 3.241 ± 0.028 | 4.62 ± 1.3 | 6.69 ± 2.6 |
